# Experimental data as given in PubChem BioAssay (NCI).
# This is part of a sample that, as a whole, favours compounds with a hit. Of some 83,000 tested, about 20% had one in any assay.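 Assay: single dose, 48 h. Readout: percent growth (0 = no net growth; negative = cell death). Active: <10.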 Values without a mark were called inactive. Active and inactive are the calls of the source.
# Key:
# Experiment in all cases: NCI-60 one-dose screen, 48 h (100 = growth as untreated, 0 = no growth, -100 = all killed)
# Conditions in all cases: 10 µM unless noted
# HT29 colon = test system: HT29 colon
# SNB-75 CNS = test system: SNB-75 CNS
# SNB-19 CNS = test system: SNB-19 CNS
# U251 CNS = test system: U251 CNS
# PC-3 prostate = test system: PC-3 prostate
# SK-MEL-5 melanoma = test system: SK-MEL-5 melanoma
# UACC-62 melanoma = test system: UACC-62 melanoma
# LOX IMVI melanoma = test system: LOX IMVI melanoma
# SK-MEL-28 melanoma = test system: SK-MEL-28 melanoma
# SK-MEL-2 melanoma = test system: SK-MEL-2 melanoma
SMILES,growth (HT29 colon),growth (SNB-75 CNS),growth (SNB-19 CNS),growth (U251 CNS),growth (PC-3 prostate),growth (SK-MEL-5 melanoma),growth (UACC-62 melanoma),growth (LOX IMVI melanoma),growth (SK-MEL-28 melanoma),growth (SK-MEL-2 melanoma)
CC(=O)Nc1cc(F)cc(-c2ccc3[nH]cc(-c4ccccc4)c3n2)c1,-49.6% (active),111%,12.9%,-2.16% (active),20%,49%,-1.28% (active),-62.4% (active),-67.5% (active),-17.5% (active)
COc1cc(-c2nc3ccc(-c4nnc(SCC(=O)Nc5ccc(C(C)=O)cc5)o4)cc3[nH]2)cc(OC)c1OC,108%,96.6%,100%,103%,93.3%,102%,93.2%,108%,103%,115%
CCOC(=O)c1c(Nc2ccccc2)nn2c(-c3ccco3)c(C#N)cnc12,100%,30.5%,78.3%,109%,86.4%,91.3%,91%,81.4%,90.6%,90.3%
Clc1ccc2c(NCCCn3ccnc3)c3oc4ccccc4c3nc2c1,19.4%,47.8%,57.1%,19.6%,47.9%,76%,66.1%,14.4%,68.2%,84.9%
CC(C)(O)c1cncc(-c2ccc3ncnc(N4CCc5cc(F)c(Cl)cc54)c3c2)c1,20.8%,-20% (active),25.2%,42.6%,18.7%,13.4%,5.48% (active),12.2%,24.8%,-1.1% (active)
O=c1[nH]c2ccc(Cl)cc2cc1CSc1ccccc1Nc1nccc(-c2ccc(Cl)cc2)n1,109%,76.6%,95%,79.7%,69%,95.1%,75.9%,98.4%,106%,129%
COc1ccc2[nH]cc(-c3cc(N)n4nc(-c5c[nH]c6ccc(OC)cc56)cc4n3)c2c1,-56.1% (active),106%,78.6%,-87.6% (active),5.09% (active),3.11% (active),-53.4% (active),-63.9% (active),-69.4% (active),72.5%
Cn1cc(-c2cc(N)n3nc(-c4cn(C)c5ccc(Cl)cc45)cc3n2)c2cc(Cl)ccc21,-16.5% (active),83.2%,99.4%,-4.82% (active),87.3%,104%,93.9%,11.3%,76.7%,121%
OC1CCN(CCCOc2c3ccc(Cl)cc3nc3c2oc2ccc(Cl)cc23)CC1,-86% (active),14.9%,29.5%,-93.5% (active),21%,-7.79% (active),-68.4% (active),-92.9% (active),-84.5% (active),50.6%
O=C1c2c(c3c4cccnc4[nH]c3c3ccc4ccccc4c23)C(=O)N1CCO,75.6%,118%,69.9%,51.4%,70.1%,81.4%,46.5%,51.7%,102%,138%
Fc1ccc(-c2cc3nc(C(Cl)Cl)nc(-c4ccc(Cl)cc4)n3n2)cc1,-35% (active),-2% (active),6.37% (active),-58.1% (active),22.8%,76.9%,53.1%,70.9%,11.6%,89.4%
CS(=O)(=O)c1ccc(-n2cc(/C=C/C(=O)c3ccc(NC(=O)CO[N+](=O)[O-])cc3)c(-c3ccc(Cl)cc3)n2)cc1,108%,111%,84.9%,92.9%,96.2%,98.4%,83.3%,96.9%,66.1%,94.9%
O=C(CSc1nc2sc3c(c2c(=O)n1-c1ccc(Cl)cc1)CCCC3)NNC(=O)Nc1cccc(C(F)(F)F)c1,26.2%,36.3%,21.8%,16.7%,7.37% (active),35.4%,17.3%,-17% (active),33.2%,-8.08% (active)
Clc1ccc2oc3c(NCCCn4ccnc4)c4ccccc4nc3c2c1,-35.2% (active),42.1%,51%,11.6%,55.4%,78%,45.2%,-72.1% (active),59%,110%
c1ccc2c(NCCCN3CCOCC3)c3oc4ccccc4c3nc2c1,-48.2% (active),-4.26% (active),5.03% (active),-2.33% (active),7.6% (active),-90.4% (active),-52.1% (active),-38.6% (active),-46.9% (active),-75.4% (active)
C/C(=C(/c1ccc(Cl)cc1)c1ccc(OCCN)cc1)c1ccc(C)cc1,111%,94.6%,92.6%,101%,94.6%,106%,88.6%,105%,99.6%,112%
Clc1ccc2c(NCCCN3CCOCC3)c3oc4ccc(Cl)cc4c3nc2c1,33.5%,79.6%,69.6%,44.1%,60.8%,74.2%,98.7%,-82.8% (active),80.4%,122%
Oc1c(Cl)cc(Cl)c2ccc(CN3CCCCC3)nc12,48.3%,83.3%,44.1%,30.6%,56.8%,33.1%,4.28% (active),31.7%,28.7%,84.1%
NS(=O)(=O)c1cccc(Nc2nc(SCC(=O)c3ccc([N+](=O)[O-])cc3)nc3ccccc23)c1,71.2%,45.9%,73.7%,52.2%,24.2%,7.52% (active),-12.7% (active),,60.3%,13.2%
C/C(=N\NC(N)=O)c1c(O)sc(=O)[nH]c1=O,111%,101%,93.2%,108%,97%,101%,92.6%,,99.7%,
Cn1c(SCC(=O)Nc2ccc(-c3nc4ccc([N+](=O)[O-])cc4[nH]3)cc2)nc2ccccc2c1=O,89.7%,93.2%,85.8%,92%,68.7%,84.8%,75%,,79.4%,90.7%
Cn1ccnc1C(=O)/C=C/c1ccc(NC(=O)Nc2ccccc2)cc1,3.3% (active),17.1%,21.8%,2.77% (active),37.8%,77.9%,38.5%,,75.1%,102%
